Data as given in paper PMC12618258.

Experiments:
Assay in all cases: cross-link between two proteins; cross-linking mass spectrometry
[1] = biological target: Large ribosomal subunit protein eL24 (UniProt P83731)
[2] = biological target: Large ribosomal subunit protein eL38 (UniProt P63173)
[3] = biological target: Large ribosomal subunit protein eL30 (UniProt P62888)
[4] = biological target: Large ribosomal subunit protein eL6 (UniProt Q02878)
[5] = biological target: Large ribosomal subunit protein uL3 (UniProt P39023)

Large ribosomal subunit protein eL22, P35268
listed as a hit [1]: yes | listed as a hit [2]: yes

Large ribosomal subunit protein eL31, P62899
listed as a hit [1]: yes

Small ribosomal subunit protein uS4, P46781
listed as a hit [3]: yes

Small ribosomal subunit protein uS5, P15880
listed as a hit [4]: yes

Large ribosomal subunit protein eL13, P26373
listed as a hit [5]: yes
